Results from PubChem BioAssay AID652115 (Broad Institute, 2013).
Screen size: about 330,000 compounds; about 3,800 (1.2%) were called active. No stated cut-off is given here; in the data, active means inhibition above about 15%; inconclusive means no clear call, values can overlap the other calls; inactive means below that. The sample as a whole holds a higher share of actives than the screen did.

Biological target: NAD-dependent protein deacylase sirtuin-5, mitochondrial (Homo sapiens) (UniProt Q9NXA8)
Assay: SIRT5 desuccinylase inhibitors, primary screen, biochemical, fluorescence imaging, single point, set 5 (AID 652115)
Settings: Purified SirT5, succinyl-peptide AMC, trypsin-coupled fluorescence; at 15 µM; stronger effect = higher value

NAD-dependent protein deacylase sirtuin-5, mitochondrial (Homo sapiens), sequence (Q9NXA8 whole entry, looked up): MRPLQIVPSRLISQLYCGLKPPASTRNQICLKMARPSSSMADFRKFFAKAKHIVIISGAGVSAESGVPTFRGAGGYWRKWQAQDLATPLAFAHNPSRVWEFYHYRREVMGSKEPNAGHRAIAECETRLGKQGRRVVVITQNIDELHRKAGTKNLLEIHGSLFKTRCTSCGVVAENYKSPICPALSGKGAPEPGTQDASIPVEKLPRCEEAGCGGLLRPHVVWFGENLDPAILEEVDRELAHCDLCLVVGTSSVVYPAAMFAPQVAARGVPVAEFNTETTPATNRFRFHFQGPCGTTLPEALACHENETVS

Compound	inhibition
CC(=O)Oc1ccc2c(=O)oc(-c3ccc([N+](=O)[O-])cc3)nc2c1	-2.32% (inactive)
COc1ccc(S(=O)(=O)Nc2ccc3c(c2)C(=O)N([C@@H](C)CO)C[C@@H](C)[C@H](CN(C)Cc2ccc(C(F)(F)F)cc2)OCCCC[C@@H](C)O3)cc1	16.7% (active)
COc1ccccc1CN(C)C(=O)c1cc2ccccc2o1	-1.39% (inactive)
CCC(=O)N1CC(=O)N2[C@@H](CO)[C@@H](c3ccc(C#CC4CCCC4)cc3)[C@@H]2C1	-0.876% (inactive)
Cc1ccc(S(=O)(=O)N(C)C[C@@H]2OCc3ccccc3-c3c(n(C)c4ccccc34)C(=O)N([C@@H](C)CO)C[C@@H]2C)cc1	17.7% (active)
NC(=O)c1ccc(NC(=O)COC(=O)c2c3c(nc4ccccc24)/C(=C\c2ccc4c(c2)OCO4)CCC3)cc1	-2.29% (inactive)
Cc1cc([N+](=O)[O-])ccc1NS(=O)(=O)c1ccccc1	4.53% (inactive)
C[C@@H]1CN([C@@H](C)CO)S(=O)(=O)c2ccc(C#CCN(C)C)cc2O[C@@H]1CN(C)C(=O)CC1CC1	1.11% (inactive)
Cc1cccc(S(=O)(=O)N2C[C@@H]3[C@H](c4ccccc42)[C@@H](CO)N3C(=O)c2ccccc2)c1	2.62% (inactive)
CN(C)Cc1cn(CC[C@H]2CC[C@H](NC(=O)Nc3ccccc3F)[C@@H](CO)O2)nn1	-13.2% (inactive)
COc1ccccc1NC(=O)Nc1ccc2c(c1)OC[C@H](C)NC[C@H](C)[C@@H](OC)CN(C)C2=O	6.5% (inactive)
COCC#Cc1cnc2c(c1)C(=O)N([C@H](C)CO)C[C@H](C)[C@H](CN(C)C(=O)CCN1CCCCC1)O2	9.41% (inactive)
CN(C)CC(=O)Nc1ccc2c(c1)[C@H]1C[C@@H](CC(=O)NCc3ccc(Cl)cc3)O[C@@H](CO)[C@H]1O2	4.32% (inactive)
COCC(=O)Nc1ccc2c(c1)C(=O)N(C)C[C@@H](OC)[C@@H](C)CN(C(=O)Cc1ccccn1)[C@@H](C)CO2	-3.53% (inactive)
C[C@@H](NC(=O)C[C@H]1C[C@H]2c3cc(NC(=O)Nc4ccccc4F)ccc3O[C@H]2[C@@H](CO)O1)c1ccccc1	2.15% (inactive)
COc1ccccc1NC(=O)N1CCCCN2[C@H](CO)[C@H](c3ccc(C#CC4CC4)cc3)[C@@H]2C1	0.625% (inactive)
CC(=O)NCc1ccc(-c2csc(NC(=O)CCCc3nc4ccccc4c(=O)[nH]3)n2)cc1	-2.85% (inactive)
COc1ccc(NC(=O)Nc2cccc3c2O[C@H](CN(C)S(=O)(=O)c2cccs2)[C@H](C)CN([C@@H](C)CO)C3=O)cc1	1.18% (inactive)
CN(C)C(CNC(=O)c1cc2ccccc2o1)c1ccccc1 (stereo not drawn)	-2.25% (inactive)
Cc1noc(C)c1NC(=O)N[C@@H]1CC[C@H](CC(=O)Nc2ccccc2)O[C@H]1CO	5.15% (inactive)
CCCc1nnc(NC(=O)CCC(=O)N2CCN(S(=O)(=O)c3ccc(OC)cc3)CC2)s1	1.56% (inactive)
CO[C@H]1O[C@H](CO)[C@@H](OC(=O)Nc2ccccc2-c2ccccc2)[C@H](OC(=O)Nc2ccccc2)[C@H]1OC(=O)Nc1ccccc1	8.45% (inactive)
C[C@H](CO)N1C[C@H](C)[C@@H](CN(C)S(=O)(=O)c2cccc(F)c2)Oc2cc(C#CCN(C)C)ccc2S1(=O)=O	0.005% (inactive)
Cc1ccc(S(=O)(=O)N[C@@H]2CC[C@@H](CC(=O)O)O[C@@H]2CO)cc1	1% (inactive)

Compound	inhibition
CCN(CC(=O)Nc1ccc2c(c1)OCO2)S(=O)(=O)c1ccccc1	-11.2% (inactive)
C/C=C/c1ccc2c(c1)O[C@@H](CN(C)S(=O)(=O)c1ccc(F)cc1)[C@@H](C)CN([C@H](C)CO)S2(=O)=O	7.93% (inactive)
CC=Cc1ccc2n(c1=O)C[C@H]1[C@H](CO)[C@@H](C(=O)NCC3CC3)N(Cc3nccs3)[C@@H]21 (mixture of isomers)	1.01% (inactive)
CCc1nnc(NS(=O)(=O)c2ccc(NC(=S)NC(=O)/C=C/c3cccs3)cc2)s1	9.43% (inactive)
COc1ccc2c3c(n(C)c2c1)[C@@H](CO)N(CC1CC1)CC31CN(C(=O)c2cccc(F)c2)C1	1.38% (inactive)
COc1ccc(NC(=O)CSc2ccc(-c3ccco3)nn2)c(OC)c1	-1.12% (inactive)
Clc1ccc(Nc2ccc3ccccc3n2)cc1	-0.101% (inactive)
COc1cccc(-c2cnc3c(c2)C(=O)N([C@H](C)CO)C[C@H](C)[C@@H](CN(C)Cc2ccc(C(=O)O)cc2)O3)c1	-2.74% (inactive)
CN1C(=O)c2cc(NC(=O)NC3CCCC3)ccc2OC[C@@H]2O[C@@H](CC(=O)O)CC[C@H]21	-7.32% (inactive)
CC(C)CC#Cc1cnc2c(c1)C(=O)N([C@H](C)CO)C[C@H](C)[C@H](CN(C)CC1CCOCC1)O2	23% (active)
CN1c2ccc(-c3ccccc3F)cc2[C@H]2[C@H](CCN2C(=O)Cc2ccccn2)[C@H]1CO	2.91% (inactive)
COc1ccccc1CN1[C@H](CO)[C@H](c2ccccc2)C12CN(C(=O)c1ccccn1)C2	-0.913% (inactive)
COc1ccc(CN(C)C[C@H]2OCCCC[C@@H](C)Oc3ccc(NS(=O)(=O)c4ccccc4)cc3C(=O)N([C@@H](C)CO)C[C@@H]2C)cc1	-2.94% (inactive)
Cc1sc2c(c1C)c(=O)n(-c1ccccc1)c(=O)n2CC(=O)NCC1CCCO1 (stereo not drawn)	-4.65% (inactive)
O=C(O)C[C@@H]1C[C@@H]2c3cc(NC(=O)Nc4ccccc4)ccc3O[C@@H]2[C@H](CO)O1	-3.63% (inactive)
COCCNc1nc(NCc2ccc(NC(C)=O)cc2)c2sccc2n1	16.4% (active)
COc1ccc(S(=O)(=O)Nc2cccc3c2O[C@@H](CN(C)Cc2ccc(-c4ccccc4)cc2)[C@H](C)CN([C@H](C)CO)C3=O)cc1	19.6% (active)
COc1cccc(C#Cc2cnc3c(c2)C(=O)N([C@H](C)CO)C[C@@H](C)[C@@H](CN(C)C(=O)C2CCC2)O3)c1	0.234% (inactive)
Cc1ccc(C(=O)N/C(=C\c2ccc(F)cc2)C(=O)NCCN2CCOCC2)cc1	-1.92% (inactive)
C=CCC[C@@H](Cc1ccc(F)cc1)C(=O)OC[C@@H](C)NC(=O)[C@H](CC=C)CC(=O)N(CCO)Cc1ccccc1	-0.88% (inactive)
C[C@H]1CN([C@@H](C)CO)S(=O)(=O)c2ccc(C#CC3CCCC3)cc2O[C@H]1CN(C)C(=O)Cc1ccncc1	-0.107% (inactive)
C[C@H](CO)N1C[C@H](C)[C@@H](CN(C)Cc2ccc(-c3ccccc3)cc2)Oc2ccc(NC(=O)CCC(F)(F)F)cc2CC1=O	16.8% (active)
COC(OC)c1ccnc(SCc2ccccc2Cl)n1	65.6% (active)
Oc1c(Cl)cc(Cl)c(Cl)c1Cc1c(O)c(Cl)cc(Cl)c1Cl	16% (active)
